Our source for the AC50 and outcome values is PubChem BioAssay (EPA / NIEHS).

Usually AC50 stands for the midpoint of the concentration-response curve, whichever way the signal moves.

Structures are written as SMILES. Some compounds were tested as several samples or in several runs, with calls that do not always agree. The source made the active and inactive calls. Rule for the calls: active = hit-call score of the fitted dose curve at least 0.9, where 1 is the maximum; inactive = score below 0.9.

A short description of the experiment: STM_H9_CystineISnorm_perc: Stemina devTOX quickPredict H9 human embryonic stem cell (hESC)-based Assay for Cystine (CYSS) Metabolite Biomarker, Normalized (AID 2283713). An excerpt:
STM_H9_secretome utilizes undifferentiated H9 cells to measure relative changes in two metabolites, ornithine (ORN) and cystine (CYSS) in the secretome, targeting a critical drop in the ORN/CYSS ratio as a biomarker for developmental toxicity.STM_H9_CystineISnorm_perc is one of 10 components calculated in the STM_H9_secretome assay. It measures the integrated area of the endogenous cystine normalized to the spiked-in isotopically labeled standard and to the median value of the 0.1% DMSO neutral control treatment using UPLC-HRMS technology.Data from the assay component STM_H9_CystineISnorm_perc was analyzed at the assay endpoint STM_H9_CystineISnorm_perc in the positive analysis fitting direction relative to DMSO as the negative control and baseline of activity. Using a type of binding reporter, gain or loss-of-signal activity can be used to understand relative metabolite change.
H9 hESCs maintained in a pluripotent state were exposed to test compound for 72h with chemical replenishment with media replacement every 24h. Cell-conditioned media from the final 24-h treatment period was collected for analysis of the targeted biomarker, and cell viability of the corresponding cell layer was assessed. The chemical library was tested in blinded fashion. Each test plate included 1uM Methotrexate (MTX; Selleck Chemicals, Houston, Texas) as a positive reference, 5 nM MTX as a negative reference, 0.1% DMSO as the neutral (vehicle) control, and sample-level media blanks.H9 cell-conditioned media from the final 24-h treatment period was collected for analysis of the targeted biomarker and cell viability was measured from the corresponding cell layer. Cell viability was measured using the CellTiter-Fluor assay (Promega, Madison, Wisconsin) based on proteolytic cleavage of a substrate to fluorescent signal proportional to the number of living cells. The cell viability Relative Fluorescence Unit (RFU) was background corrected and normalized to mean RFU of the neutral control (0.1% DMSO). The collected H9-cell-conditioned media samples were processed for targeted biomarker analysis as described (Palmer et al., 2013). Briefly, spent media samples were deproteinized (40% acetonitrile) and processed for UPLC-HRMS. Data acquisition was performed using 4 separate UPLC-HRMS systems, consisting of an Agilent 1290 Infinity LC system (Agilent Technologies) interfaced with an Agilent high-resolution mass spectrometer (models G6520A, G6520B, G6530A, and G6224A). A Waters Acquity UPLC BEH Amide column (2.1mm x 50mm, 1.7lm particle size; Waters, Milford, Massachusetts) maintained at 40C was applied for separation of metabolites using a 6.5min solvent gradient with 0.1% formic acid in water and 0.1% formic acid in acetonitrile (1.0ml/min flow rate). Data were acquired using MassHunter Acquisition software (version B 04.00, Agilent Technologies). The extracted ion chromatogram (EIC) areas for ORN, CYSS, and their respective spike-in C13-standards were determined using the Agilent MassHunter Quantitative Analysis software, version B.05.00 or newer (Agilent Technologies), and data were normalized as described in Palmer et al. (2017).
On to `CSc1nc(NC(C)C)nc(NC(C)C)n1`, for which the concentration at half-maximal activity (AC50) is 0.234 µM (active).

As to `CSc1nnc(C(C)(C)C)c(=O)n1N`, the result was inactive. Same read-out and setting: under `CC1=NNC(=O)N(/N=C/c2cccnc2)C1` stands “inactive”. As to `O=[N+]([O-])c1cc(C(F)(F)F)c(Cl)c([N+](=O)[O-])c1Nc1ncc(C(F)(F)F)cc1Cl`, the AC50 is 16.4 µM (active). On to `CCCCOC(=O)[C@@H](C)Oc1ccc(Oc2ccc(C#N)cc2F)cc1`, for which the AC50 was 77.7 µM (active). Consider `CCOP(=S)(OCC)Oc1ccc2c(C)c(Cl)c(=O)oc2c1`, for which the result was inactive. With `C=C(C)[C@H]1Cc2c(ccc3c2O[C@@H]2COc4cc(OC)c(OC)cc4[C@@H]2C3=O)O1`, the AC50 is 0.279 µM (active). The same measure, in the same setting: under `CC(C1CC1)C(O)(Cn1cncn1)c1ccc(Cl)cc1` (centres undefined) stands 83 µM (active); under `CCOP(=S)(OCC)SCCSCC`, 31.1 µM (active). As for `CCOP(=S)(OCC)Oc1cc(C)nc(C(C)C)n1`, the AC50 was 73.3 µM (active). Turning to `CON=C(C(=O)OC)c1ccccc1CON=C(C)c1cccc(C(F)(F)F)c1`, the result was inactive. On to `CN(C)[C@@H]1C(=O)C(C(N)=O)=C(O)[C@@]2(O)C(=O)C3=C(O)c4c(O)cccc4[C@@](C)(O)[C@H]3[C@H](O)[C@@H]12`, for which the outcome was inactive and the concentration at half-maximal activity (AC50) was 11.6 µM (active). For `CC(C)N(C(=O)SCC(Cl)=C(Cl)Cl)C(C)C`, the AC50 is 12.4 µM (active). Take `CNc1cnn(-c2cccc(C(F)(F)F)c2)c(=O)c1Cl`: the result was inactive. Still for that read-out and setting: then `C[N+]1(C)CCCCC1`, with “inactive”. Regarding `CC(C)[C@H](C(=O)O[C@H](C#N)c1cccc(Oc2ccccc2)c1)c1ccc(Cl)cc1`, the AC50 was 80.5 µM (active). In the case of `S=C1NCCN1`, the outcome was inactive. As to `CCNc1nc(Cl)nc(NC(C)(C)C#N)n1`, the outcome was inactive. Take `FC(F)C(F)(F)OCC(Cn1cncn1)c1ccc(Cl)cc1Cl` (centres undefined): the result was inactive. Still for that read-out and setting: then `CCC(=NOC/C=C/Cl)C1=C(O)CC(C2CCOCC2)CC1=O` (centres undefined), with “inactive”. On to `N#CSCSC#N`, for which the AC50 was 7.75 µM (active). As to `Cc1nn(-c2cc(NS(C)(=O)=O)c(Cl)cc2Cl)c(=O)n1C(F)F`, the result was inactive. Still for that read-out and setting: then `CN(C)C(=O)Nc1cccc(C(F)(F)F)c1`, with “inactive”. The same measure, in the same setting: under `Cc1ccn2nc(S(=O)(=O)Nc3c(F)cccc3F)nc2n1` stands “inactive”; under `COc1ccc(C(=CC(=O)N2CCOCC2)c2ccc(Cl)cc2)cc1OC`, “inactive”. As to `C[Si](Cn1cncn1)(c1ccc(F)cc1)c1ccc(F)cc1`, the AC50 was 30.2 µM (active). With `CSC1=N[C@@](C)(c2ccccc2)C(=O)N1Nc1ccccc1`, the half-maximal activity concentration (AC50) is 30.1 µM (active). The same measure, in the same setting: then `CC(COc1ccc(Oc2ccccc2)cc1)Oc1ccccn1` (centres undefined), with 0.0124 µM (active).
